Measurements reported in PubChem BioAssay (NCI).
Compounds without any hit were thinned out: in the full panel of roughly 83,000, 20% have a hit.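 Assay: single dose, 48 h. Readout: percent growth (0 = no net growth; negative = cell death). Active: <10.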 Active and inactive are the calls of the source.

Key:
Assay in all cases: NCI-60 one-dose screen, 48 h (100 = growth as untreated, 0 = no growth, -100 = all killed)
Conditions in all cases: 10 µM unless noted
[1] = tested on: HCT-15 colon
[2] = tested on: HT29 colon
[3] = tested on: SNB-75 CNS
[4] = tested on: SNB-19 CNS
[5] = tested on: U251 CNS
[6] = tested on: PC-3 prostate
[7] = tested on: SK-MEL-5 melanoma
[8] = tested on: UACC-62 melanoma
[9] = tested on: LOX IMVI melanoma
[10] = tested on: SK-MEL-28 melanoma

Measured: growth

CN(C)CCCNC(=O)c1cncnc1Nc1ccc(OCc2cccc(F)c2)c(Cl)c1
active: [1] -37.6% | [2] -49.7% | [3] -18.2% | [5] -52.5% | [6] 0.306% | [8] -84.7% | [9] -88.1% | [10] -86.1%
inactive: [4] 57.3% | [7] 61.3%

COc1ccc(CCN(CC(=O)N(CC(N)=O)C2CCC[C@@H]2OCc2ccccc2)C(=O)CN(C(=O)CN(CCc2ccc(Cl)cc2)C(=O)CN(C(=O)CN(C)Cc2ccccc2F)[C@H](C)C2CCCCC2)[C@H](C)C2CCCCC2)cc1OC (stereo not given in full)
inactive: [1] 33.7% | [3] 53.5% | [4] 33.9% | [5] 21.5% | [6] 15% | [8] 33.8% | [10] 32.5%
active: [2] 0.386% | [7] -41.8% | [9] -33%

Cc1ccc(S(=O)(=O)c2nc(-c3ccccc3)oc2Sc2nc3ccccc3s2)cc1
inactive: [1] 44.8% | [2] 94.2% | [3] 70.8% | [4] 100% | [5] 90.5% | [6] 97.2% | [7] 53.3% | [8] 80.3% | [9] 24.6% | [10] 109%

FC(F)(F)Oc1cccc(-c2cnc3ccc(-c4ccncc4)nn23)c1
active: [1] 8.36% | [8] -0.898% | [9] 9.23%
inactive: [2] 14.7% | [3] 41.6% | [4] 23.5% | [5] 18.7% | [6] 15.5% | [7] 22.6% | [10] 20%

O=C1Nc2ccccc2/C1=C/c1cccn1C(=O)c1ccc(Cl)s1
inactive: [1] 17.8% | [2] 80.5% | [3] 63.6% | [4] 28.4% | [5] 22.3% | [6] 33% | [7] 69.8% | [8] 94.9% | [9] 79.2% | [10] 113%

[2H]C([2H])([2H])Oc1ccc(F)cc1/C=C/C(=O)/C=C(O)/C=C/c1cc(F)ccc1OC([2H])([2H])[2H]
inactive: [1] 79.9% | [2] 98.8% | [3] 94.9% | [4] 91.8% | [5] 76.8% | [6] 93.1% | [7] 92.8% | [8] 80.6% | [9] 85.1% | [10] 116%

CNC(=O)c1cc(Oc2cccc3nc(NC(=O)Nc4cc(C(F)(F)F)ccc4Cl)ccc23)ccn1
inactive: [1] 90% | [2] 89.8% | [3] 68.9% | [4] 102% | [5] 70.4% | [6] 96.5% | [7] 80.2% | [8] 96.3% | [9] 63.9% | [10] 92.4%

O=C1/C(=C\c2ccccn2)c2ccccc2N1c1c(Cl)cccc1Cl
inactive: [1] 12.6% | [2] 10.8% | [4] 34.8% | [6] 31.4% | [7] 23.7% | [8] 24.9% | [10] 14.6%
active: [3] -28.2% | [5] -2.48% | [9] -89.2%

Nc1nc(NC(=O)Nc2ccc(C(=O)O)cc2)nn1-c1ccc(S(N)(=O)=O)cc1
inactive: [1] 105% | [2] 105% | [3] 90.4% | [4] 90.6% | [5] 93.2% | [6] 83.6% | [7] 96.1% | [8] 96.2% | [9] 98.8% | [10] 100%

CN1CCN(c2ccc3nc4c(nc3c2C(F)(F)F)C(=O)c2ncccc2C4=O)CC1
inactive: [4] 17.9%
active: [1] -47.5% | [2] -55.5% | [3] 5.3% | [5] 0.911% | [6] 8.01% | [7] -99.7% | [8] -82.5% | [9] -50.1% | [10] 5.49%

O=C(C1=Cc2cc3ccccc3n2Cc2cnnn21)c1ccc(O)cc1
inactive: [1] 37.3% | [2] 27.3% | [3] 31% | [4] 63.2% | [5] 53.5% | [6] 62.4% | [7] 54.2% | [8] 32.9% | [9] 50.6% | [10] 66.8%

N#Cc1cccc(C2C3=C(COC3=O)N(CCO)c3cc4c(cc32)CCC4)c1 (stereo not given)
active: [1] 9.99% | [2] 4.8% | [7] -3.37%
inactive: [3] 43.8% | [4] 23% | [5] 14.6% | [6] 22.9% | [8] 45.6% | [9] 19% | [10] 51.2%

Cc1ccc(-c2nc(SCc3nc4cc(Cl)c(Cl)cc4[nH]3)[nH]c(=O)c2C#N)cc1
inactive: [1] 104% | [2] 95.7% | [3] 87.2% | [4] 106% | [5] 98.7% | [6] 94% | [7] 104% | [8] 99.5% | [9] 102% | [10] 111%
